The list is not random: actives were taken first. Their share in the collection is about 3.2%.
Dyrk1A ADPGlo – rat Dyrk1A kinase inhibitors, primary screen, biochemical, single point, plate reader | ADP-Glo luminescence, NFATc1 peptide | AID 504441, 2011 | inhibition, % at 12.5 µM | hit rate 0.43% among 310,000; in the data active means inhibition above about 50%
CDK5 inh – inhibitors of human CDK5/p35 kinase, primary screen, biochemical, single concentration; Cyclin-dependent kinase 5 (Homo sapiens) + Cyclin-dependent kinase 5 activator 1 (Homo …; Recombinant CDK5/p35, ADP-Glo luminescence, 60 min; inhibition, % at 10 µM; hit rate 0.01% among 330,000; AID 488839, 2010;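 active means highest replicate inhibition of at least 50% and at least 75% of replicates reaching 50%; inconclusive means only one of the two criteria met; inactive means both criteria failed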
Target sequence (Q00535 whole entry, looked up): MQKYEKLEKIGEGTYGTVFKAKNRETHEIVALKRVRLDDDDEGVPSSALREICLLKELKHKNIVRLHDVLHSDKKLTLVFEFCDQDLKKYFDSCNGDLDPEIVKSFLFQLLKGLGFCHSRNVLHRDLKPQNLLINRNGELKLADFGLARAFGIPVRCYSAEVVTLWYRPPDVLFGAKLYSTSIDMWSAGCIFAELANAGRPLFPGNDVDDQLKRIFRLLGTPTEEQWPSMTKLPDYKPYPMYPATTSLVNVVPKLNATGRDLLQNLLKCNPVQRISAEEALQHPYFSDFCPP
Target sequence (Q15078 whole entry, looked up): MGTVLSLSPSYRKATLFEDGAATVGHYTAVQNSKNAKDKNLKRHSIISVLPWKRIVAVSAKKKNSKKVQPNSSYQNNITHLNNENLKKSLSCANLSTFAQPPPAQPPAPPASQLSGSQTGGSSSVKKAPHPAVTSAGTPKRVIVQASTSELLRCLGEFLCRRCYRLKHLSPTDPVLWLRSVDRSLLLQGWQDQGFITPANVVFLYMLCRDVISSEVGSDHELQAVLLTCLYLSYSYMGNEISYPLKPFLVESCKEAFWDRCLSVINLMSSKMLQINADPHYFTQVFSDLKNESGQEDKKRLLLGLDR
esBAF inh – Bmi1 luciferase reporter increase in mESCs, primary screen, esBAF inhibitor project, mouse ES cells, Bmi1 luciferase knock-in, single point | 24 h; 100% = twice the neutral-well signal | reporter increase, % at 12.5 µM | hit rate 2% among 350,000; in the data active means activation above about 40%; inconclusive means no clear call, values can overlap the other calls;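 further: a rise in the Bmi1 reporter signal indicates esBAF inhibition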
Rtt109 Vps75 – inhibitors of C. albicans Rtt109/Vps75 HAT, primary screen, biochemical, ThioGlo CoA-SH fluorescence, plate reader; AID 540336, 2011; inhibition, % at 34.9 µM; purified Rtt109/Vps75, 4 h; Histone acetyltransferase RTT109 (Candida albicans (strain SC5314 / ATCC MYA-2876)), …; hit rate 0.16% among 330,000;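 active means inhibition of at least 50% in every replicate; inconclusive means best replicate reaches 50% inhibition but some replicates fall short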
SMARCA2 act – SMARCA2 (BRM) function activators, primary screen, cell-based, luminescence, high throughput. MG213 cells, MMTV-luciferase reporter, dexamethasone, overnight. activation, % at 9.1 µM. hit rate 1% among 370,000. AID 652017, 2013; in the data active means activation above about 7.8%
dFosB act – activators of delta FosB homodimer, primary screen, biochemical, fluorescence polarization, TAMRA-CDK5 oligo, single point; AID 493131, 2011; purified delta FosB; percent of positive-control signal above neutral wells; activation, % at 25 µM; hit rate 0.99% among 340,000; Protein FosB (Mus musculus), P13346;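 active means mean activation above about 17%, with every replicate also reaching it, limit read from the data, passing the limit was not always enough; inconclusive means only one of the two conditions met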
esBAF Ring1 qPCR – Ring1 mRNA increase in mouse ESCs, confirmation, esBAF inhibitor project, cell-based, mouse ESC, RT-qPCR, cherry-pick; shares compounds with esBAF inh; mouse ESC E14, Ring1 mRNA RT-qPCR fold change; fold change at 33 µM; 550 tested, under 10 active; AID 743176, 2013;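 active means Ring1 gene expression raised more than 2-fold over untreated cells in both replicates at either tested dose; inconclusive means only one replicate above 2-fold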;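 further: Ring1 transcript normalised to actin housekeeping signal by TaqMan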
Fgf4 repress – Fgf4 mRNA decrease in mouse ESCs, confirmation, esBAF inhibitor project, cell-based, mouse ESC, RT-qPCR, cherry-pick; shares compounds with esBAF inh; mouse ESC E14, Fgf4 mRNA qPCR fold change; hits give low values; Fgf4 expression fold change at 33 µM; hit rate 4% among 550;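 active means Fgf4 expression under 0.8 fold of control in both repeat measurements at one or both tested doses; inconclusive means under 0.8 fold in just a single repeat measurement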;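 further: Fgf4 transcript normalised to actin in duplex TaqMan qPCR; cells exposed to compound for 24 h before lysis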
esBAF Bmi1 qPCR – esBAF inhibition via Bmi1 de-repression, confirmation, cell-based, RT-qPCR, mouse ESC, single point, cherry-pick; fold change at 33 µM; 550 tested, under 10 active; shares compounds with esBAF inh; mouse ESE14 ES cells, Bmi1 mRNA qPCR fold; hits give high values;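 active means Bmi1 expression fold change above 6 at either tested concentration, seen in replicate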;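 further: higher fold means more Bmi1 de-repression and stronger esBAF inhibition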
A549 tox SP – A549 cell cytotoxicity, cytotoxicity control, plate reader, single point, cherry-pick; shares compounds with esBAF inh; cell viability change % (negative = cytotoxic), % at 25 µM, hits read low; 550 tested, under 10 active; call rule not given here
HepG2 tox SP – HepG2 cell cytotoxicity, cytotoxicity control, plate reader, single point, cherry-pick. hits give low values. shares compounds with esBAF inh. activity change, negative = inhibition, % at 25 µM. AID 743189, 2013. hit rate 4% among 550; in the data active means activity change below about -50%
HEK293 cytotox SP – HEK293 cell cytotoxicity, cytotoxicity control, plate reader, single point, cherry-pick | hit rate 3% among 550 | shares compounds with esBAF inh | activity change, negative = inhibition, % at 25 µM, hits read low | AID 743190, 2013; in the data active means activity change below about -38%, passing the limit was not always enough
A number is an active result; i = inactive; ? = inconclusive; nt = not tested or not shown.

SMILES	Dyrk1A ADPGlo	CDK5 inh	esBAF inh	Rtt109 Vps75	SMARCA2 act	dFosB act	esBAF Ring1 qPCR	Fgf4 repress	esBAF Bmi1 qPCR	A549 tox SP	HepG2 tox SP	HEK293 cytotox SP
O=C(NCc1ccccc1)[C@H]1N[C@H]2c3cccc(=O)n3C[C@H]2[C@@H]1CO	nt	nt	i	nt	nt	nt	nt	nt	nt	nt	nt	nt
C[C@H]1CCCCO[C@H](CN(C)C(=O)C2CCCCC2)[C@@H](C)CN([C@@H](C)CO)C(=O)c2cc(NS(=O)(=O)c3ccc(F)cc3)ccc2O1	nt	nt	i	nt	nt	nt	nt	nt	nt	nt	nt	nt
Cc1ccc(C(=O)NC(=S)Nc2ccc(Oc3ccc(Cl)cc3)cc2)cc1	i	i	i	i	i	i	nt	nt	nt	nt	nt	nt
CC(=O)c1ccccc1NC(=O)c1ccc(N2CCCC2=O)cc1	i	i	?	i	i	i	nt	nt	nt	nt	nt	nt
CCOC(=O)C1=C(CSc2nc(-c3ccccc3)ccc2C#N)OC(N)=C(C#N)C1c1cccnc1 (configuration not stated)	nt	i	72.6	i	i	i	i	?	i	i	i	i
Cc1ccc(C(=O)NCC(=O)Nc2ccc3c(c2)CCC3)cc1	i	i	72	i	i	i	i	i	i	i	i	i
Cc1ccnc(NC(=O)CCCc2ccccc2)c1	i	i	65	i	i	i	i	i	i	i	i	i
COc1ccc(-c2cnc(C(O)c3ccccc3)[nH]2)cc1 (configuration not stated)	nt	nt	65	nt	i	nt	i	i	i	i	i	i
C1=NN(c2ccccc2)C=NN1c1ccccc1	i	i	69.2	i	i	i	i	i	i	i	i	-59.9
CNC(=O)c1ccc(-c2ccccc2)s1	i	i	57.9	i	i	i	i	?	i	i	i	i
CCC(=O)c1ccc(N2CCCC2)c(F)c1	i	i	57.2	i	i	i	i	i	i	i	i	i
C[C@H](NC(=O)[C@@H]1[C@@H](CO)[C@@H]2Cn3c(cccc3=O)[C@@H]2N1Cc1cccnc1)c1ccccc1	nt	nt	i	nt	nt	nt	nt	nt	nt	nt	nt	nt
C[C@@H]1CCCCO[C@H](CN(C)C(=O)Nc2cccc3ccccc23)[C@H](C)CN([C@H](C)CO)C(=O)c2cc(NS(C)(=O)=O)ccc2O1	nt	nt	i	nt	nt	nt	nt	nt	nt	nt	nt	nt
O=C(CCc1nnc(C2(c3ccc(Cl)cc3)CCC2)o1)N1CCCC1	i	i	65	i	i	i	i	i	i	i	i	i
COc1cc(C)ccc1OCc1cc(C(=O)N2CCN(C3CCCCC3)CC2)no1	i	i	61	i	i	i	i	i	i	i	i	i
C[C@@H]1CN([C@H](C)CO)C(=O)c2cc(NC(=O)NC3CCCCC3)ccc2O[C@@H]1CN(C)Cc1ccc(Oc2ccccc2)cc1	nt	nt	i	nt	nt	nt	nt	nt	nt	nt	nt	nt
Cc1[nH]n(-c2ccccc2)c(=O)c1C=NC1CCCCCC1	i	i	nt	i	i	i	nt	nt	nt	nt	nt	nt
Cc1ccsc1CN(C)C(=O)C1CCC(=O)N(CCc2cccc(F)c2)C1 (configuration not stated)	i	i	65	i	i	i	i	i	i	i	i	i
